Assay [1] in a line: ATG_DR4_LXR_CIS: Attagene CIS-FACTORIAL HepG2 Assay for human Liver X Receptor (LXR), DR4 submotif (AID 2282929). To be noted: HepG2 Attagene DR4 cis-reporter, mRNA transcription; actives raise or lower the signal. The procedure, abridged:
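HepG2 cells were transiently transfected with multiple cis-regulated reporter units and dosed for 24 hours. The DR4 reporter mRNA was quantified by RT-PCR, 6-FAM labelling and capillary electrophoresis. Bidirectional fits used DMSO as baseline.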

For assay [2], the target named is Aryl hydrocarbon receptor (Homo sapiens) (UniProt P35869). As to the kind of experiment: ATG_Ahr_CIS: Attagene CIS-FACTORIAL HepG2 Assay for human Aryl Hydrocarbon Receptor (Ahr) (AID 2282930). To be noted: HepG2 AhR cis-factorial reporter transcription; actives raise or lower the signal. The procedure, abridged: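 Transient MRTU transfection of HepG2 → 24 h compound exposure → total RNA, oligo(dT) RT → PCR, 6-FAM extension, HpaI cut → CE fluorescence. DMSO = baseline; bidirectional curve fit.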

A short description of assay [3]: ATG_AP_1_CIS: Attagene CIS-FACTORIAL HepG2 Assay for human Activator Protein 1 (AP-1) (AID 2282931). To be noted: HepG2 Attagene cis-factorial AP-1 reporter mRNA; actives raise or lower the signal. In a few lines:
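HepG2 cells transiently transfected with cis-element-driven reporter transcription units, dosed for 24 hours. Reporter mRNA measured by RT-PCR, 6-FAM labelling, HpaI digestion and capillary electrophoresis. Bidirectional fitting against DMSO baseline.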

Assay [4] in a line: ATG_AP_2_CIS: Attagene CIS-FACTORIAL HepG2 Assay for human Activator Protein 2 (AP-2) (AID 2282932). To be noted: HepG2 AP-2 cis-reporter, Attagene transcription factor profiling; actives raise or lower the signal. In a few lines:
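Endogenous transcription factor activity is reported through transfected multiplex reporter constructs in HepG2, after 24 h of compound exposure. Transcripts were quantified by RT-PCR and capillary electrophoresis of fluorescent fragments. Bidirectional fit against DMSO.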

A short description of assay [5]: ATG_BRE_CIS: Attagene CIS-FACTORIAL HepG2 Assay for human Bone Morphogenetic Protein (BMP) Response Element (BRE) (AID 2282933). To be noted: HepG2 BMP response element reporter, Attagene transcription factor profiling; actives raise or lower the signal. In a few lines: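 A HepG2 multiplex reporter system measured inducible reporter mRNA 24 h post-dosing. Detection: RT-PCR, 6-FAM primer extension, HpaI digestion, capillary electrophoresis. Activity fitted bidirectionally relative to DMSO.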

The target of assay [6] is Retinoic acid receptor alpha (Homo sapiens) (UniProt P10276). As to the kind of experiment: ATG_DR5_RAR_CIS: Attagene CIS-FACTORIAL HepG2 Assay for human Retinoic Acid Receptor Alpha (RARE), DR5 submotif (AID 2282934).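 As to AC50: reporter responds to endogenous RAR alpha beta and gamma in HepG2 not RARA alone.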 Particulars: HepG2 Attagene cis-factorial RARE DR5 reporter, mRNA; actives raise or lower the signal. The procedure, abridged: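 Transient MRTU transfection of HepG2; 24 h compound treatment; TriZol RNA, oligo(dT) RT, PCR, FAM labelling, capillary electrophoresis. Bidirectional fit vs DMSO. Endogenous TF activity at DR5 RARE.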

The target in assay [7] is Transcription factor E2F1 (Homo sapiens) (UniProt Q01094). Description: ATG_E2F_CIS: Attagene CIS-FACTORIAL HepG2 Assay for human E2F Transcription Factor 1 (AID 2282935). Particulars: HepG2 Attagene cis-reporter, E2F reporter RNA transcripts; actives raise or lower the signal. The procedure, abridged:
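Gain or loss of reporter transcript, fitted against DMSO, reflects E2F1-driven transcription. Transiently transfected HepG2 dosed 24 h before RNA isolation. Quantified by fluorescent RT-PCR products separated by capillary electrophoresis.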

Assay [8] in a line: ATG_E_Box_CIS: Attagene CIS-FACTORIAL HepG2 Assay for human Enhancer Box (E-box) (AID 2282936). To be noted: HepG2 E-box cis-reporter transcription, actives raise or lower the signal. In a few lines: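 E-box-driven reporter transcripts measured in transiently transfected HepG2 after 24 h exposure: RNA reverse-transcribed, PCR-amplified, fluorescently labelled, digested and resolved by capillary electrophoresis. Gain or loss relative to DMSO.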

The nature of assay [9]: ATG_M_61_CIS: Attagene CIS-FACTORIAL HepG2 Assay for M61 Transcription Factor (Internal Marker) (AID 2282937). Particulars: HepG2 Attagene CIS-FACTORIAL M61 internal marker reporter; actives raise or lower the signal. The procedure, abridged:
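HepG2 cells transiently transfected with multiplexed cis-promoter reporter units reporting endogenous transcription factor activity, measured 24 h after dosing. Reporter mRNA quantified by RT-PCR and capillary electrophoresis; bidirectional fit against DMSO baseline.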

Assay [10] is described as follows: ATG_M_19_CIS: Attagene CIS-FACTORIAL HepG2 Assay for M19 Transcription Factor (Internal Marker) (AID 2282939). Particulars: HepG2 Attagene CIS-FACTORIAL M19 internal marker reporter; actives raise or lower the signal. In a few lines:
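Chemical-treated HepG2 (24 h) with MRTU constructs; reporter transcripts detected by fluorescent RT-PCR fragment analysis on capillary electrophoresis. Internal background marker, DMSO as baseline.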

The nature of assay [11]: ATG_Ets_CIS: Attagene CIS-FACTORIAL HepG2 Assay for human Erythroblast Transformation Specific (ETS) (AID 2282941). To be noted: HepG2 ETS cis-reporter transcription, actives raise or lower the signal. The procedure, abridged:
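RT-PCR/capillary electrophoresis fluorescence read-out of reporter mRNA; HepG2 transient multi-reporter transfection; 24 h compound exposure; gain or loss of signal fitted bidirectionally relative to DMSO.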

Assay [12] concerns the target Hepatocyte nuclear factor 3-beta (Homo sapiens) (UniProt Q9Y261). As to the kind of experiment: ATG_FoxA2_CIS: Attagene CIS-FACTORIAL HepG2 Assay for human Forkhead box A2 (FOXA2) (AID 2282942). Particulars: HepG2 cis-reporter transcription factor activity, 24 h; actives raise or lower the signal. The procedure, abridged: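 HepG2 transiently transfected with a multiplexed cis-promoter reporter library read endogenous FOXA2 activity. After 24 h compound exposure, reporter mRNA was quantified by RT-PCR, HpaI digestion and capillary electrophoresis. Bidirectional fit against DMSO.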

Assay [13] is described as follows: ATG_FoxO_CIS: Attagene CIS-FACTORIAL HepG2 Assay for human Forkhead box O (FoxO) (AID 2282943). Particulars: HepG2 Attagene cis-reporter, FoxO element, mRNA; actives raise or lower the signal. The procedure, abridged:
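HepG2, transient MRTU transfection (cis element, endogenous TFs). Dose 24 h. TriZol RNA → oligo(dT) RT → PCR → 6-FAM primer extension → HpaI cut → CE. Gain/loss vs DMSO.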

Assay [14] in a line: ATG_GATA_CIS: Attagene CIS-FACTORIAL HepG2 Assay for human GATA Binding Protein (AID 2282944). Particulars: HepG2 GATA cis-element reporter, Attagene multiplex mRNA; actives raise or lower the signal. In a few lines: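 Transfected cis-reporter HepG2 cells were treated with chemicals for 24 hours. Total RNA was then converted to cDNA, amplified with reporter-specific primers and analysed by fluorescent capillary electrophoresis, using DMSO-treated wells as baseline.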

Assay [15] is described as follows: ATG_GLI_CIS: Attagene CIS-FACTORIAL HepG2 Assay for human Zinc Finger Protein GLI1 (AID 2282945). Particulars: HepG2, Attagene cis-factorial reporter mRNA, GLI element; actives raise or lower the signal. The procedure, abridged:
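Bidirectional curve fits relative to DMSO, using reporter mRNA levels from RT-PCR plus capillary electrophoresis. Cells were HepG2 transiently carrying cis-regulated reporter constructs, harvested 24 h after dosing.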

Assay [16] can be described thus: ATG_GRE_CIS: Attagene CIS-FACTORIAL HepG2 Assay for human Glucocorticoid Response Elements (GRE) (AID 2282947). To be noted: HepG2 GRE cis-reporter, Attagene multiplex mRNA; actives raise or lower the signal. In a few lines:
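Reporter transcripts read by RT-PCR with capillary electrophoresis fluorescence after a 24 h chemical exposure of HepG2 cells transiently transfected with multiple cis-element reporter units. Gain or loss fitted against DMSO.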

The nature of assay [17]: ATG_ISRE_CIS: Attagene CIS-FACTORIAL HepG2 Assay for human Interferon Regulatory Factor 1 (IRF1) binding to an Interferon-Stimulated Response Element (ISRE) (AID 2282948). Particulars: HepG2 ISRE cis-reporter (Attagene), mRNA transcription readout; actives raise or lower the signal. In a few lines:
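Read-out: fluorescent RT-PCR products resolved by capillary electrophoresis, reporting endogenous transcription factor activity via ISRE-driven reporter mRNA in transfected HepG2 cells dosed for 24 h; gain or loss fitted relative to DMSO.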

A short description of assay [18]: ATG_EGR_CIS: Attagene CIS-FACTORIAL HepG2 Assay for human Early Growth Response 1 (EGR1) (AID 2282938). To be noted: HepG2 Attagene CIS-FACTORIAL EGR reporter mRNA; actives raise or lower the signal. In a few lines: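 HepG2 cells transiently transfected with cis-element-driven multiplexed reporter units, dosed for 24 h. EGR1-element reporter mRNA quantified by RT-PCR, 6-FAM labelling, HpaI digestion and capillary electrophoresis; bidirectional fit versus DMSO.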

Assay [19] in a line: ATG_ERE_CIS: Attagene CIS-FACTORIAL HepG2 Assay for Estrogen Response Element (ERE) (AID 2282940). To be noted: HepG2 ERE cis-reporter, Attagene RNA transcript; actives raise or lower the signal. In a few lines: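 Human liver cells (HepG2) bearing transiently transfected, promoter-regulated reporter units were exposed 24 h. Reporter mRNA induction was detected by capillary electrophoresis of labelled RT-PCR products and fitted bidirectionally to DMSO.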

The target in assay [20] is Bile acid receptor (Homo sapiens) (UniProt Q96RI1). Description: ATG_IR1_CIS: Attagene CIS-FACTORIAL HepG2 Assay for human Nuclear Receptor Subfamily 1 Group H Member 4 (NR1H4), IR1 submotif (AID 2282946). Particulars: IR1 reporter transcription, actives raise or lower the signal. The procedure, abridged: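 HepG2 cells transiently transfected with multiplexed cis-element reporter units read endogenous transcription factor activity. After 24 h compound exposure, reporter mRNA was quantified by RT-PCR, fluorescent labelling, HpaI digestion and capillary electrophoresis; bidirectional fitting versus DMSO baseline.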

More than one record can exist for a structure, and the calls need not agree. The source made the active and inactive calls. The calls were made as follows: active = hit-call score of the fitted dose curve at least 0.9, where 1 is the maximum; inactive = score below 0.9.

Our source for the outcome and AC50 values is PubChem BioAssay (EPA / NIEHS).

Hepatocyte nuclear factor 3-beta (Homo sapiens), sequence (Q9Y261 whole entry, looked up): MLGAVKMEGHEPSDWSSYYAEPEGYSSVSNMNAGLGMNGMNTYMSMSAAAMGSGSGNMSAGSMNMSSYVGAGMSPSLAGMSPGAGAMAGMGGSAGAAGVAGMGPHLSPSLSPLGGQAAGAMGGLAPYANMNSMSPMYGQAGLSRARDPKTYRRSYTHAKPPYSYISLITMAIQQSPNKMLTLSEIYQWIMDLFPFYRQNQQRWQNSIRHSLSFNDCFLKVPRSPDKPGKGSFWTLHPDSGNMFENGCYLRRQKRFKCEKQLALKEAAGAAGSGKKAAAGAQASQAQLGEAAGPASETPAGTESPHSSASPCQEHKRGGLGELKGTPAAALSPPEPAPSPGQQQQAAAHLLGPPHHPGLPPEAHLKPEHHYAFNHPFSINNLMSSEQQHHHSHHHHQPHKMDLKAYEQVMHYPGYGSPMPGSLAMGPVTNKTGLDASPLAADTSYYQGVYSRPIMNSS
Aryl hydrocarbon receptor (Homo sapiens), sequence (P35869 whole entry, looked up): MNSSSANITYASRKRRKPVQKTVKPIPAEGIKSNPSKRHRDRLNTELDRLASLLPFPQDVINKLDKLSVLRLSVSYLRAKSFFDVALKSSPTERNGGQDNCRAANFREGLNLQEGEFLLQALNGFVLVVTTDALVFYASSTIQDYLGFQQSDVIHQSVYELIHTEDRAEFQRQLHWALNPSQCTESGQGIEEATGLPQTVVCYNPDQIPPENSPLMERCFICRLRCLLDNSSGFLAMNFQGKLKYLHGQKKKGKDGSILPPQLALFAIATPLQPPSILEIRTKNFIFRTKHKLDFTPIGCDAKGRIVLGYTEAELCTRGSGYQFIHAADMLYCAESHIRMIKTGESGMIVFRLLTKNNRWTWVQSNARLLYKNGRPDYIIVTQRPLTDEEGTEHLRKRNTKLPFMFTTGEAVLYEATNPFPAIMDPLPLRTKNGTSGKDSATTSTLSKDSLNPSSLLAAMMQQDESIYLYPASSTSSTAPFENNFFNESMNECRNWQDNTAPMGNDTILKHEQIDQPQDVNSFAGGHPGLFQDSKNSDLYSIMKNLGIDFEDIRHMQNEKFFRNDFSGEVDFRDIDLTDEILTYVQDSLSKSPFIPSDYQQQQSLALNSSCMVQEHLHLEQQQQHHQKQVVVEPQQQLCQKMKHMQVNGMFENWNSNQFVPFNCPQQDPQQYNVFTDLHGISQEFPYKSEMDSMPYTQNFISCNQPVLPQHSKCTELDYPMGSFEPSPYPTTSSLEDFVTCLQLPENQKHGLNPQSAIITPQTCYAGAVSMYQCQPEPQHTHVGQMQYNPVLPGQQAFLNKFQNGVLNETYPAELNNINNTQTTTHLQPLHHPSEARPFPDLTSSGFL
Transcription factor E2F1 (Homo sapiens), sequence (Q01094 whole entry, looked up): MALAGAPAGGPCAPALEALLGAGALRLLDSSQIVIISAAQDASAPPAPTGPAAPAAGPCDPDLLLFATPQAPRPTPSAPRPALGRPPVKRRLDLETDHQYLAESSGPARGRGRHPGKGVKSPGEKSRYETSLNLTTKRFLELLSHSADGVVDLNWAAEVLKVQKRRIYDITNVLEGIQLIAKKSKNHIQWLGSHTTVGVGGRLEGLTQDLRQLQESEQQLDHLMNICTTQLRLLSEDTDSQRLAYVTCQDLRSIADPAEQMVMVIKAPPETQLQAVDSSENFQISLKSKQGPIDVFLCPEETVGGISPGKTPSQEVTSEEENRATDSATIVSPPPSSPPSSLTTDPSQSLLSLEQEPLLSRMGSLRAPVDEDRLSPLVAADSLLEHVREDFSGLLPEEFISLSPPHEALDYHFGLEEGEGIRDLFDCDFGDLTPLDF
Retinoic acid receptor alpha (Homo sapiens), sequence (P10276 whole entry, looked up): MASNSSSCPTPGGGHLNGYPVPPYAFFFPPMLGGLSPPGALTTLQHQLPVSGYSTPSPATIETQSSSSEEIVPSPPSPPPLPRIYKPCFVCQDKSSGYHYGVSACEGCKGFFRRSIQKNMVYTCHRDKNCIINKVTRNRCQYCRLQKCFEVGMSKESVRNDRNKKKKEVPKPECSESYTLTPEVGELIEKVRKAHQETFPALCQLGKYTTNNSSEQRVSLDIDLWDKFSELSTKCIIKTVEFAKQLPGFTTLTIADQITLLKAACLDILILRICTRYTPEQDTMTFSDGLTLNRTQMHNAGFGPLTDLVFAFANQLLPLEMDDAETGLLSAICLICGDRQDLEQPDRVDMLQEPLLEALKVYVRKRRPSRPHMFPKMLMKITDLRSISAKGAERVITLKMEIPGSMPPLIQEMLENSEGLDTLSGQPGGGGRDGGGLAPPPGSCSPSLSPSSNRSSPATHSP
Bile acid receptor (Homo sapiens), sequence (Q96RI1 whole entry, looked up): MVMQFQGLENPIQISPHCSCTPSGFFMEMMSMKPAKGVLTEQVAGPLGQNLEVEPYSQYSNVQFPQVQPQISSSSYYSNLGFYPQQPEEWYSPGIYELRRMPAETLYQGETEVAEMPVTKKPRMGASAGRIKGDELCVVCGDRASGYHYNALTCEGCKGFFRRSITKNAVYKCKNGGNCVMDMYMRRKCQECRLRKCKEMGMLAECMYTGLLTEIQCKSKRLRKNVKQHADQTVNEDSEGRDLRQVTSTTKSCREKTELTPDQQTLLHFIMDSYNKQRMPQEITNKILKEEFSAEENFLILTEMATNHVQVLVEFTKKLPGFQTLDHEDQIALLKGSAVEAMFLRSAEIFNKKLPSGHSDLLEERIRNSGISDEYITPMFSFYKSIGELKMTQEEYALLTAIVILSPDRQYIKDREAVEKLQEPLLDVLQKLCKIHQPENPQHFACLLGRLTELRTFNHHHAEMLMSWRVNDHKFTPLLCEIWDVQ

On to `O=[N+]([O-])c1ccccc1O`, for which the call in [1], in assay [2], in assay [3], in assay [4], in [5] and in assay [6] was inactive. Besides, the compound was called inactive in assay [7], in assay [8], in assay [9], in [10], in [11] and in assay [12]. Moreover, the outcome in assay [13], in [14], in assay [15], in assay [16] and in [17] was inactive. In [6], the AC50 is 27.3 µM (active).
With `OCC(c1ccc(Cl)cc1)c1ccc(Cl)cc1`, the concentration at half-maximal activity (AC50) in assay [1] was 50.2 µM (active); in assay [3] it was 51.6 µM (active); in assay [18], 53.2 µM (active); in assay [10], 48.5 µM (active); in assay [14] it was 52.8 µM (active); in assay [15], 61.5 µM (active). The AC50 in [20] was 49.9 µM (active); in assay [17], 54.6 µM (active). In addition, the call in assay [2], in assay [4], in assay [5], in assay [6], in assay [7] and in assay [8] was inactive. The compound was called inactive in assay [9], in [19], in assay [11], in assay [12], in assay [13] and in assay [16].
In the case of `CCOC(=O)Cc1ccccc1`, the result in [1], in assay [2], in assay [3], in [4], in [5] and in assay [6] was inactive. The result in [7], in assay [8], in [9], in [18], in [10] and in [19] was inactive. For the same compound, the outcome in assay [12], in assay [13], in assay [14], in assay [15], in assay [20] and in assay [16] was inactive. In [17], the result was inactive.
Take `Cc1cc(-c2cc(C)c(N)c(C)c2)cc(C)c1N`: the compound was classed as inactive in assay [1], in [3], in assay [4], in assay [5], in [6] and in [7]. For the same compound, the outcome in assay [8], in assay [9], in assay [18], in [10], in [19] and in [11] was inactive. The outcome in assay [12], in assay [13], in assay [14], in [15], in [16] and in [17] was inactive. Besides, the AC50 in assay [2] was 776 nM (active).

In general, AC50 refers to the concentration giving half of the maximal activity seen.
